This is an account of results in PubChem BioAssay (NCI).

Test systems include DU-145 prostate; K-562 leukemia; MALME-3M melanoma; MDA-MB-231 breast; RXF 393 renal; SF-268 CNS; SF-295 CNS; SF-539 CNS; UACC-257 melanoma; M14 melanoma; HCT-15 colon; HT29 colon; SNB-75 CNS; SNB-19 CNS; U251 CNS; PC-3 prostate; SK-MEL-5 melanoma; UACC-62 melanoma; LOX IMVI melanoma; SK-MEL-28 melanoma.
Common to all, as to assay: NCI-60 one-dose screen, 48 h (100 = growth as untreated, 0 = no growth, -100 = all killed)
Holding throughout (details): 10 µM unless noted

SMILES strings stand for the structures. About 83,000 compounds went through this panel and 20% of them were active in at least one assay; those are over-represented in the sample as a whole.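 Negative percent growth values reflect cell death: -40 means 40% of the cells present at the start died, and -100 means all died.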 Unmarked numbers belong to inactive results. The source made the active and inactive calls. How the source made its calls: active means growth percent below 10; inactive means the rest.

Consider `CC(=O)Nc1cccc(C2=CC(c3ccc(C)cc3)n3ncnc3N2)c1` (stereo not given), for which the growth was 102% in the test on DU-145 prostate; 86.2% in the test with K-562 leukemia; 119% with MALME-3M melanoma; 87.8% in the test on MDA-MB-231 breast; 96.4% in the test on RXF 393 renal; 94% in the test on SF-268 CNS. Also, the growth in the test with SF-295 CNS is 114%; with SF-539 CNS, 95.3%; in the test with UACC-257 melanoma it was 112%; in the test on M14 melanoma, 112%; in the test with HCT-15 colon it was 99.3%; with HT29 colon, 109%. The growth in the test with SNB-75 CNS is 94.2%; with SNB-19 CNS, 91.1%; in the test with U251 CNS, 97.3%; with PC-3 prostate it was 84.1%; in the test with SK-MEL-5 melanoma, 91.3%; in the test with UACC-62 melanoma it was 85.6%. Further, the growth in the test with LOX IMVI melanoma was 93.8%; in the test on SK-MEL-28 melanoma, 107%.
On to `CS(=O)(=O)c1ccc(-c2nc3cc(Cl)ccc3n2CC(=O)NO)cc1`, for which the growth in the test with DU-145 prostate was 101%; in the test with K-562 leukemia it was 95.7%; with MALME-3M melanoma, 108%; in the test on MDA-MB-231 breast it was 93.8%; with RXF 393 renal, 94.9%; in the test with SF-268 CNS it was 89.2%. Moreover, the growth in the test on SF-295 CNS was 98%; with SF-539 CNS it was 101%; in the test with UACC-257 melanoma, 102%; in the test with M14 melanoma, 93.6%; with HCT-15 colon, 102%; in the test on HT29 colon it was 95.6%. In addition, the growth in the test on SNB-75 CNS is 73.7%; in the test with SNB-19 CNS it was 96.4%; with U251 CNS, 93.1%; in the test with PC-3 prostate, 95.7%; in the test with SK-MEL-5 melanoma, 103%; with UACC-62 melanoma it was 92.6%. The values for the growth in the test on LOX IMVI melanoma and in the test with SK-MEL-28 melanoma were 97.9% and 100%, respectively.
In the case of `O=C(/C=C/C12c3ccccc3C(c3ccccc31)C1C(=O)NC(=O)C12)c1ccccc1` (stereo not given), the growth in the test with DU-145 prostate is 19.4%; in the test on K-562 leukemia, 13.5%; with MALME-3M melanoma, 47.5%; in the test on MDA-MB-231 breast, 14%; with RXF 393 renal, -13.1% (active); with SF-268 CNS, 29.6%. The growth in the test on SF-295 CNS was 28.2%; in the test on SF-539 CNS it was 18.5%; with UACC-257 melanoma, 46.6%; in the test on M14 melanoma, 19.6%; in the test on HCT-15 colon, 20%; with HT29 colon it was 18.3%. Also, the growth in the test with SNB-75 CNS was -2.11% (active); in the test on SNB-19 CNS, 32.9%; in the test with U251 CNS, 25.6%; in the test with PC-3 prostate, 29.9%; with SK-MEL-5 melanoma it was 28.8%; in the test on UACC-62 melanoma, 36.3%. The values for the growth in the test on LOX IMVI melanoma and in the test on SK-MEL-28 melanoma were 2.81% (active) and 44.7%, respectively.
Consider `CNC(=O)NCC1OC(n2cnc3c(NC(=O)Nc4ccccc4)ncnc32)C2OC(C)(C)OC12` (stereo not given), for which the growth in the test with DU-145 prostate was 93.7%; with K-562 leukemia it was 90.4%; in the test with MALME-3M melanoma, 75.7%; in the test on MDA-MB-231 breast, 107%; with RXF 393 renal, 96.6%; in the test on SF-268 CNS, 91.3%. Further, the growth was 119% with SF-295 CNS; 83.9% with SF-539 CNS; 107% in the test on UACC-257 melanoma; 88.8% with M14 melanoma; 97.5% in the test with HCT-15 colon; 98.5% in the test with HT29 colon. Besides, the growth is 59.7% in the test with SNB-75 CNS; 85.3% in the test with SNB-19 CNS; 94.1% in the test on U251 CNS; 71% with PC-3 prostate; 86.2% with SK-MEL-5 melanoma; 91.5% in the test on UACC-62 melanoma. Also, the growth in the test on LOX IMVI melanoma is 100%; in the test with SK-MEL-28 melanoma, 91.7%.
Regarding `O=C1C2=C(CCN(Cc3ccccc3)C2)N2CCN=C2N1Cc1ccc(C(F)(F)F)cc1`, the growth with DU-145 prostate is 33%; in the test with K-562 leukemia it was 29.4%; in the test with MALME-3M melanoma, 30.4%; in the test with MDA-MB-231 breast, -9.28% (active); in the test with RXF 393 renal, 54%; with SF-268 CNS it was 39.2%. The growth in the test on SF-295 CNS is -10.8% (active); in the test with SF-539 CNS it was 40.8%; in the test with UACC-257 melanoma, 15.5%; in the test on M14 melanoma, 37.2%; in the test on HCT-15 colon, 13%; in the test on HT29 colon, 31%. Also, the growth is 38.1% in the test with SNB-75 CNS; 27.7% in the test with SNB-19 CNS; 21.8% with U251 CNS; 20.3% in the test on PC-3 prostate; 14.2% in the test on SK-MEL-5 melanoma; 18.4% in the test with UACC-62 melanoma. For the same compound, the growth was 29.2% in the test on LOX IMVI melanoma and 47.1% with SK-MEL-28 melanoma.
Regarding `COc1cc2c(c(OC)c1OC)C(=O)/C(=C/c1cc(C)c(O)c(C)c1)S2`, the growth is 12.3% in the test on DU-145 prostate; 21.3% with K-562 leukemia; 45.6% in the test on MALME-3M melanoma; 37.7% in the test with MDA-MB-231 breast; -10.4% (active) in the test on RXF 393 renal; 56.4% in the test with SF-268 CNS. In addition, the growth in the test on SF-295 CNS was 13.7%; in the test on SF-539 CNS, 7.47% (active); in the test on UACC-257 melanoma it was 78.2%; in the test with M14 melanoma, 28.8%; in the test on HCT-15 colon, 25.4%; in the test on HT29 colon, 82.4%. Also, the growth in the test on SNB-75 CNS was 4.46% (active); in the test on SNB-19 CNS, 39.2%; with U251 CNS, 33%; in the test on PC-3 prostate, 30.9%; in the test on SK-MEL-5 melanoma, 4.33% (active); in the test with UACC-62 melanoma, 50.8%. In addition, the growth with LOX IMVI melanoma is 26.4%; in the test on SK-MEL-28 melanoma, 59.3%.
Regarding `O=C(/C=C/C12c3ccccc3C(c3ccccc31)C1C(=O)NC(=O)C12)c1ccc(Cl)cc1` (stereo not given), the growth is 8.95% (active) in the test on DU-145 prostate; 8.8% (active) in the test on K-562 leukemia; -37.4% (active) in the test on MALME-3M melanoma; -24.4% (active) in the test with MDA-MB-231 breast; -75.8% (active) with RXF 393 renal; 29.9% with SF-268 CNS. For the same compound, the growth in the test with SF-295 CNS is 4.52% (active); in the test with SF-539 CNS it was -34.2% (active); in the test on UACC-257 melanoma, 25.3%; in the test on M14 melanoma it was 8.03% (active); in the test on HCT-15 colon it was -43.1% (active); with HT29 colon it was 7.13% (active). Further, the growth in the test on SNB-75 CNS was 8.43% (active); in the test with SNB-19 CNS, 17.3%; in the test with U251 CNS it was -10.9% (active); in the test with PC-3 prostate, 21.7%; with SK-MEL-5 melanoma, -61.5% (active); with UACC-62 melanoma, -18.3% (active). Moreover, the growth in the test with LOX IMVI melanoma was -87.9% (active); in the test with SK-MEL-28 melanoma, -32.1% (active).
